The source of these data is PubChem BioAssay (Tox21).

Results filed as inconclusive are left out. Values without a mark were called inactive. Activity calls are given as the source filed them. Unless noted, calls come from the whole dose curve.
% is set by controls: 0 for no effect and ±100 for the full control effect.

The nature of one assay: qHTS assay to identify small molecule agonists of H2AX (AID 1224845; active = well fitted activation curve with a large enough effect in the signal ratio in the repeat runs, not every such curve was filed as active; the % refers to the signal ratio). The settings on record: CHO-K1 phospho-H2AX Ser139 HTRF, 3 h; series mostly up to 154 µM; activation (H2AX phosphorylation): at the top concentration. A digest of the protocol:
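Phospho-H2AX Ser139 measured by HTRF (ex 320 nm; em 665 and 620 nm) after 24 hr antibody incubation. Compounds, 15 concentrations, 0.76% DMSO, were applied to CHO-K1 cells for 3hr at 37C before lysis.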
On the technique in general: In qHTS, concentration-response curves come from the screen itself.
For the molecule `CCCCCCCCSCC`, the “activation (H2AX phosphorylation)” value is -1.45%.

Regarding `CC(C)NCC(O)COc1ccc(COCCOC(C)C)cc1` (stereo not given), the “activation (H2AX phosphorylation)” value is -3.1% [at 70.9 µM].

In the case of `CCOC(=O)c1ncn2c1CN(C)C(=O)c1cc(F)ccc1-2`, the “activation (H2AX phosphorylation)” value was -5.5% [at 70.9 µM].

The nature of a further assay: qHTS assay to identify small molecule agonists of the hypoxia (HIF-1) signaling pathway (AID 1224846; active = well fitted activation curve with a large enough effect in the signal ratio in the repeat runs, not every such curve was filed as active; the % refers to the signal ratio). The settings on record: HRE-bla ME-180 cells, beta-lactamase ratio, 17 h; series mostly up to 76.8 µM; activation: at the top concentration. A digest of the protocol:
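Agonist mode reporter screen. ME-180 cells stably expressing bla under HRE control received test compounds in DMSO for 17 hrs (37C, 5% CO2), and beta-lactamase activity was then detected with the CCF4-AM FRET substrate.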
Turning to `COc1ccc2c(c1)C(=O)N(CCc1ccc(S(=O)(=O)NC(=O)NC3CCCCC3)cc1)C(=O)C2(C)C`, the “activation” value is -0.112% [at 35.5 µM].

Take `C=C(C)C(=O)OCc1ccccc1`: the “activation” value was -2.23%.

Regarding `O=C(O)c1cc(Br)c(O)c(Br)c1`, the “activation” value is -0.416%.

For `CCCCCCOc1ccccc1C(N)=O`, the “activation” value was 1.42% [at 35.5 µM].

For the molecule `Brc1ccc(-c2ccccc2)cc1`, the “activation” value is 0.1%.

With `c1ccc2c(c1)ccc1c3ccccc3ccc21`, the “activation” value was 0.341% [at 35.5 µM].

As for `CCCC/C=C/C=C\C=O`, the “activation” value is -0.0906%.

The nature of another assay: qHTS assay to identify small molecule agonists of H2AX - cell viability counter screen (AID 1224847). For activity change, negative = cytotoxicity: top concentration of the series differs between compounds. Note: nearly all actives have a fitted effect of over 30% in size. Note: potency is the fitted concentration of half-maximal effect. The settings on record: CHO-K1 viability, CellTiter-Glo luminescence, 3 h; series mostly up to 154 µM; activity change, negative = cytotoxicity: at the top concentration. A digest of the protocol: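 Wild-type CHO-K1 cells (10% FBS medium) were plated overnight at 37C, exposed to compounds at 15 concentrations for 3 hr at 37C (0.76% DMSO final), and viability was read as CellTiter-Glo luminescence after 30 min at room temperature.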
With `O=P(O)(O)OP(=O)(O)O`, the “activity change, negative = cytotoxicity” value is 1.63%.

Regarding `CC(C)NCC(O)COc1cccc2[nH]ccc12` (stereo not given), the “activity change, negative = cytotoxicity” value was -7.76% [at 70.9 µM].

Regarding `CC(C(=O)O)c1ccc2c(c1)CC(=O)c1ccccc1S2` (stereo not given), the “activity change, negative = cytotoxicity” value is -0.607% [at 70.9 µM].

Turning to `O=C(O)CCSSCCC(=O)O`, the “activity change, negative = cytotoxicity” value was 0.733%.

For the molecule `CCCN1C[C@H](CSC)C[C@@H]2c3cccc4[nH]cc(c34)C[C@H]21`, the “activity change, negative = cytotoxicity” value is -2.64% [at 70.9 µM].

On to `COC(=O)[C@@H]1[C@H]2C[C@H]3c4[nH]c5ccccc5c4CCN3C[C@@H]2CC[C@@H]1O`, for which the “activity change, negative = cytotoxicity” value was -2.77% [at 70.9 µM].

On to `Oc1cn2c(n1)Nc1ccc(Cl)c(Cl)c1C2`, for which the activity change, negative = cytotoxicity is 0.633% [at 31.6 µM].

For the molecule `CC1(CO)CN(c2ccccc2)NC1=O` (stereo not given), the “activity change, negative = cytotoxicity” value is 3.92%.

`COc1ccc2c(c1)C(=O)N(CCc1ccc(S(=O)(=O)NC(=O)NC3CCCCC3)cc1)C(=O)C2(C)C`: the “activity change, negative = cytotoxicity” value is 3.35% [at 70.9 µM].

For `CN(CCOc1ccc(NS(C)(=O)=O)cc1)CCc1ccc(NS(C)(=O)=O)cc1`, the “activity change, negative = cytotoxicity” value is -0.217% [at 70.9 µM].

`O=C(NCCc1c[nH]c2ccccc12)c1cccnc1`: the “activity change, negative = cytotoxicity” value was 0.196% [at 70.9 µM].

Turning to `CCN1CCc2nc(N)oc2CC1`, the “activity change, negative = cytotoxicity” value is 0.455% [at 70.9 µM].

Take `C=C(C)C(=O)OCc1ccccc1`: the “activity change, negative = cytotoxicity” value was 0.645%.

For `CC(C)=O`, the “activity change, negative = cytotoxicity” value is -2.03%.

As to `CCN(CC)CC(=O)Nc1c(C)cccc1C`, the “activity change, negative = cytotoxicity” value was -5.61% [at 70.9 µM].

As to `O=C(O)c1cc(Br)c(O)c(Br)c1`, the “activity change, negative = cytotoxicity” value is 0.218%.

Consider `CCCCCCOc1ccccc1C(N)=O`, for which the “activity change, negative = cytotoxicity” value was -11.9% [at 70.9 µM].

`Brc1ccc(-c2ccccc2)cc1`: the “activity change, negative = cytotoxicity” value is -1.03%.

As to `CCOc1cc([N+](=O)[O-])c(OCC)cc1N1CCOCC1`, the “activity change, negative = cytotoxicity” value is -6.8%.

For the molecule `CC(C)C(=O)OCc1cccc(OC(=O)[C@@H]2N3C(=O)[C@@H](NC(=O)Cc4ccccc4)[C@H]3SC2(C)C)c1`, the “activity change, negative = cytotoxicity” value was -0.51% [at 70.9 µM].

With `c1ccc2c(c1)ccc1c3ccccc3ccc21`, the “activity change, negative = cytotoxicity” value was 1.13% [at 70.9 µM].

As for `C=COCCOCCOCCOC=C`, the “activity change, negative = cytotoxicity” value was 7.55%.

For `CCCCNc1ccc(C(=O)OCCN(C)C)cc1`, the “activity change, negative = cytotoxicity” value was 0.119% [at 70.9 µM].

`CCCC/C=C/C=C\C=O`: the Potency is 1600 nM (active).

For the molecule `CCCCCCN`, the “activity change, negative = cytotoxicity” value is 1.13%.

On to `O=C1CCCC(=O)O1`, for which the “activity change, negative = cytotoxicity” value was 0.119%.

For `Cc1cc(C(C)(C)C)c(O)c(C)c1CC1=NCCN1`, the “activity change, negative = cytotoxicity” value was -7.62% [at 70.9 µM].

For `Nc1nnc(-c2cccc(Cl)c2Cl)c(N)n1`, the “activity change, negative = cytotoxicity” value is 1.49% [at 70.9 µM].

Consider `CCOC(=O)c1ccc(OC(=O)CCCCCN=C(N)N)cc1`, for which the “activity change, negative = cytotoxicity” value is 1.33% [at 70.9 µM].

As for `CC1=C(C(=O)O)N2C(=O)[C@@H](NC(=O)[C@H](N)c3ccc(O)cc3)[C@H]2SC1`, the “activity change, negative = cytotoxicity” value is 0.922% [at 70.9 µM].

On to `Cc1cc2cc3c(C)cc(=O)oc3c(C)c2o1`, for which the “activity change, negative = cytotoxicity” value is 0.717% [at 70.9 µM].

Regarding `CC(C)NCC(O)COc1ccc(COCCOC(C)C)cc1` (stereo not given), the “activity change, negative = cytotoxicity” value is -0.522% [at 70.9 µM].

Turning to `O=Cc1ccc(Cl)c(Cl)c1`, the “activity change, negative = cytotoxicity” value is 2.02%.

Take `CCOC(=O)c1ncn2c1CN(C)C(=O)c1cc(F)ccc1-2`: the “activity change, negative = cytotoxicity” value is 0.553% [at 70.9 µM].

As to `Cc1cc(NC(=O)C2=C(O)c3ccccc3S(=O)(=O)N2C)no1`, the “activity change, negative = cytotoxicity” value was 3.26% [at 70.9 µM].
